The list is not random: actives were taken first. Their share in the collection is about 14%.
Pf growth 48h = inhibits P. falciparum growth in the first generation, 48 h; P. falciparum luciferase growth in erythrocytes, 48 h; Potency, µM (highest dose often 28.7 µM), for the others: top-dose activity change, negative = inhibition, actives largely listed as inhibitors; actives 5.9% (n = 310,000); also: potency is read from the fitted curve at half-maximal effect
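Growth was read as firefly luciferase luminescence after a 48 h, 37 C, 5% CO2 exposure of compounds to reporter-bearing P. falciparum cultures (0.1% parasitemia, 2% hematocrit final) in Albumax-supplemented RPMI 1640.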
Pf growth 96h = P. falciparum growth inhibition at 96 hours. P. falciparum luciferase reporter growth, 96 h. Potency, µM (highest dose often 28.7 µM), for inactives: at the highest dose activity change, negative = inhibition, usual class: inhibitors. actives 6.9% (n = 320,000); also: potency is read from the fitted curve at half-maximal effect
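Compounds incubated with erythrocytes infected by luciferase-expressing P. falciparum (2% hematocrit, 0.05% parasitemia final) for 96 hours, 37 C in 5% CO2. Growth inhibition scored as decreased luciferase luminescence.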
HCMV inh = inhibitors of human cytomegalovirus | HFF cells, HCMV-luciferase reporter, 72 h; active compounds read low | activity change, negative = inhibition, % at 57.5 µM | actives 4.5% (n = 410,000) | AID 1259415; in the data active = activity change below about -60%; inconclusive = no clear call, values can overlap the other calls; inactive = above about -39%
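Screen run at 2 compound doses on HFFs infected with reporter HCMV, MOI 1 PFU/cell. Luciferase activity from cell lysates at 72 h post infection gave inhibition relative to buffer-only and Salinomycin wells.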
Sm TGR block = S. mansoni TGR enzyme inhibition; actives 3% (n = 360,000); Potency, µM (top dose mostly 114 µM), inactives show at the top dose activity change, negative = inhibition, most hits filed as inhibitors; purified TGR, DTNB reduction, TNB absorbance 405 nm; also: potency is read from the fitted curve at half-maximal effect; nearly all actives have a fitted effect of over 60% in size
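First, TGR (20 nM dispensed) and NADPH were mixed with compound. Second, a 15 min room-temperature incubation followed. Third, further NADPH and then DTNB were added to start the reaction. Finally, TNB absorbance was monitored kinetically.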
Giardia FBPA inh = blocks Giardia fructose-bisphosphate aldolase activity | A8B2U2 | purified Giardia FBPA | Potency, µM (highest dose often 59.6 µM), for inactives: at the highest dose activity, negative = inhibition, hits mostly inhibitors | actives 0.71% (n = 290,000) | AID 2451; also: potency is read from the fitted curve at half-maximal effect; nearly all actives have a fitted effect of over 55% in size
Target sequence (A8B2U2 whole entry, looked up): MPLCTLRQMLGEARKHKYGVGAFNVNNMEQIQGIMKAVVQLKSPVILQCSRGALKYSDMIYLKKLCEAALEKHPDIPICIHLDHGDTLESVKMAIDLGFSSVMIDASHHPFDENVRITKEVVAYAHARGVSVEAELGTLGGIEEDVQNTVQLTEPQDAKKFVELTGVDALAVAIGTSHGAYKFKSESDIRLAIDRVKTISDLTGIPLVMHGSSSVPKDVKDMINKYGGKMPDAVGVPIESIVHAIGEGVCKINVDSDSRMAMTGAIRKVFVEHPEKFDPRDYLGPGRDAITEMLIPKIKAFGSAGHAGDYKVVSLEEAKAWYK
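40 nM FBPA preincubated 10 min at RT with compound (up to 57.5 uM final), then substrate plus GAPDH/TPI/NAD/arsenate coupling and diaphorase/resazurin added. Fluorescence read after 20 min at RT, 525/598 nm.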
* = called active by the depositor; [ ] = dose if it differs, or a comment. Unless noted, calls follow the shape of the dose curve; as a rule, active = well fitted curve in the direction sought with a large enough effect; inconclusive = small, poorly fitted or top-dose-only effect, or another doubt; inactive = no such curve, though single readings can be large; an effect the other way counts as inactive or inconclusive. % is scaled to controls: 0 for no effect and ±100 for the full control effect.

`CCOc1ccc2[nH]cc(C(=O)NCc3ccc(F)cc3)c(=O)c2c1` gave Pf growth 48h inconclusive, Pf growth 96h 0.0%, HCMV inh -71.0*, Sm TGR block 9.1% and Giardia FBPA inh 13.6%.
`c1ccc(-c2nc3ccccc3[nH]2)nc1` gave Pf growth 48h 132.7%, Pf growth 96h 138.4%, HCMV inh 5.1, Sm TGR block 0.9% and Giardia FBPA inh 1.7%.
`O=c1c(Cl)cc(Cl)nn1-c1ccccc1` gave Pf growth 48h -6.9%, Pf growth 96h -27.3%, HCMV inh -66.4*, Sm TGR block inconclusive and Giardia FBPA inh 4.3%.
`Cc1cc(C)n(-c2nc3ccccc3nc2N2CCN(c3cccc(C(F)(F)F)c3)CC2)n1` gave HCMV inh 6.2 and Sm TGR block 6.1%.
`O=c1oc2c(CN3CCOCC3)c(O)ccc2c2ccccc12` gave Pf growth 48h inconclusive, Pf growth 96h inconclusive, HCMV inh 29.0, Sm TGR block 0.0% and Giardia FBPA inh -5.1%.
`CCOP(=O)(OCC)c1nc(-c2ccc(F)cc2)oc1NCc1ccccc1` gave Pf growth 48h inconclusive, Pf growth 96h inconclusive, HCMV inh -37.8, Sm TGR block -2.5% and Giardia FBPA inh -0.7%.
Screening Cc1cc(CNC(=O)COC(=O)Cn2[nH]c(=O)c3ccccc3c2=O)cc(C)c1O returned Pf growth 48h inconclusive, Pf growth 96h 1.2%, HCMV inh -98.5* and Sm TGR block -32.8%.
For Cc1cc(OI)c(C(C)C)cc1-c1cc(C(C)C)c(OI)cc1C the results were Pf growth 48h inconclusive, Pf growth 96h 6.75µM* and Giardia FBPA inh -6.1%.
Screening COc1ccc(CC(=O)Nc2ccccc2C(F)(F)F)cc1S(=O)(=O)N1CCOCC1 returned HCMV inh 3.0.
For COc1ccccc1C1CC(c2ccc(NS(C)(=O)=O)cc2)=NN1S(=O)(=O)c1ccccc1 (stereo not given) the results were Pf growth 48h inconclusive, Pf growth 96h inconclusive, HCMV inh -24.6 and Sm TGR block -5.5%.
Screening CCCCC(C(=O)NC1CCCC1)N(Cc1ccco1)C(=O)Cn1nnc(-c2ccc(F)cc2)n1 (stereo not given) returned Pf growth 96h 11.7µM*, HCMV inh -18.4, Sm TGR block -24.7% and Giardia FBPA inh -4.4%.
For O=C(CN(c1ccccc1F)S(=O)(=O)c1ccccc1)Nc1ccc2c(c1)OCCO2 the results were Pf growth 48h 14.3%, Pf growth 96h 4.15µM*, HCMV inh inconclusive and Sm TGR block -4.0%.
For CCOP(=O)(OCC)c1nc(-c2ccccc2)oc1NCc1ccccc1 the results were Pf growth 48h 7.38µM*, Pf growth 96h 2.62µM*, HCMV inh -3.8, Sm TGR block -3.4% and Giardia FBPA inh -0.4%.
For CC(=O)Oc1ccc(OC(C)=O)c2c1CC1(C)OC1(C)C2 (stereo not given) the results were HCMV inh 0.8.
Screening CCc1n(CC(O)COC2CCCCC2)c2ccccc2[n+]1C (stereo not given) returned Pf growth 48h 2.62µM*, Pf growth 96h inconclusive, HCMV inh -29.9, Sm TGR block -0.2% and Giardia FBPA inh -3.7%.
For CCc1ccc(Nc2nnc(SCC(=O)Nc3ccc(C(=O)O)cc3)s2)cc1 the results were Pf growth 48h 4.65µM*, Pf growth 96h 195.9%, HCMV inh 11.9, Sm TGR block 0.4% and Giardia FBPA inh 17.8%.
CS(=O)(=O)Nc1ccc(C2=NN(S(C)(=O)=O)C(c3ccc4c(c3)OCO4)C2)cc1 (stereo not given) was read as Pf growth 48h 148.3%, Pf growth 96h 2.94µM*, HCMV inh 62.7, Sm TGR block -2.2% and Giardia FBPA inh -0.1%.
For CCN(C(=O)CSc1nnc(NCc2ccccc2)s1)C1CCS(=O)(=O)C1 (stereo not given) the results were Pf growth 48h 14.7%, Pf growth 96h inconclusive, HCMV inh -74.2*, Sm TGR block -3.3% and Giardia FBPA inh 2.9%.
For CCc1c(-c2ccccc2)nc2sc3c(c2c1N)CCCC3 the results were Pf growth 48h -10.6%, Pf growth 96h inconclusive, HCMV inh -92.0*, Sm TGR block 10.4% and Giardia FBPA inh -11.3%.
Screening CCN(C(=O)CSc1nc2cc(S(=O)(=O)N(CC)CC)ccc2o1)C1CCS(=O)(=O)C1 (stereo not given) returned Pf growth 48h inconclusive, Pf growth 96h inconclusive, HCMV inh -33.9, Sm TGR block 4.5% and Giardia FBPA inh -1.7%.
For Cc1cc(C(C)(C)C)ccc1OCCn1ccnc1 the results were Pf growth 96h inconclusive, HCMV inh -33.0, Sm TGR block -0.9% and Giardia FBPA inh -27.0%.
Screening CN(C)C(=O)c1ccc(NC(=O)c2cccc(-n3cnnn3)c2)cc1 returned HCMV inh 4.9.
`C[C@H](NC(c1cccc2nc(O)c(O)nc12)P(=O)(O)O)c1ccc(Br)cc1` (stereo not given in full) gave Giardia FBPA inh 0.5%.
Screening Cc1ccc(S(=O)(=O)C[C@@H]2OC[C@H](C(C)C)N2S(=O)(=O)c2ccc(C)cc2)cc1 returned HCMV inh -35.2.
`CCOC(=O)N/N=C(\C)c1ccccc1OC(F)F` gave Pf growth 48h inconclusive, Pf growth 96h 9.28µM*, HCMV inh -37.1, Sm TGR block -13.4% and Giardia FBPA inh 0.8%.
Screening CC(C)C[C@@H]1COc2cccc(N3CCCC3)c2S(=O)(=O)N1 returned HCMV inh -34.8.
For CC1CCc2c(N3CCC(O)CC3)c(F)cc3c(=O)c(C(=O)O)cn1c23 (stereo not given) the results were Pf growth 48h 14.7µM*, Pf growth 96h 6.01µM*, HCMV inh 36.4 and Sm TGR block -8.6%.
`CC(=O)CSc1ncnc2sc3c(c12)CCC(C)C3` (stereo not given) gave Pf growth 48h -14.6%[1.15 µM], Pf growth 96h -6.2%, HCMV inh 11.4, Sm TGR block -1.7% and Giardia FBPA inh 9.0%.
For Cc1nnc(NC(=O)c2ccc(S(=O)(=O)N3CCCCC3C)cc2)o1 (stereo not given) the results were Pf growth 48h 11.7µM*, Pf growth 96h inconclusive, HCMV inh 25.1, Sm TGR block 8.3% and Giardia FBPA inh inconclusive.
Screening Fc1cc2nc(-c3ccncc3)[nH]c2cc1F returned Pf growth 48h inconclusive, Pf growth 96h 1.85µM*, HCMV inh 71.8, Sm TGR block -16.2% and Giardia FBPA inh -5.6%.
Screening CCOC(=O)c1ccccc1NC(=O)Cn1c(=O)n(CCC(=O)N2CCc3ccccc3C2)c(=O)c2ccccc21 returned HCMV inh -10.7 and Sm TGR block 3.0%.
Screening O=S(=O)(c1ccccc1)c1nc(-c2ccccc2)oc1NCc1cccnc1 returned Pf growth 48h 2.8%, Pf growth 96h inconclusive, HCMV inh -2.2, Sm TGR block -25.9% and Giardia FBPA inh 1.5%.
For CC(=O)Oc1ccc(C(=O)Nc2ccccc2NC(=O)c2ccc(OC(C)=O)cc2)cc1 the results were Pf growth 48h -9.4%[0.00184 µM], Pf growth 96h inconclusive, HCMV inh -8.0, Sm TGR block -17.4% and Giardia FBPA inh 5.5%.

High-throughput results: PubChem, National Center for Advancing Translational Sciences (NCATS)
